Here are results for 2 compounds from PubChem BioAssay (EPA / NIEHS).

Molecules are shown by their SMILES. Active and inactive are the calls of the source. Rule for the calls: active = hit-call score of the fitted dose curve at least 0.9, where 1 is the maximum; inactive = score below 0.9.

Read-out in experiment [1]: Macrophage colony-stimulating factor (MCSF), CSF1 (gene 1435)
Kind of experiment: BSK_hDFCGF_MCSF: BioMAP Diversity Plus: hDFCGF Assay for Macrophage colony-stimulating factor (MCSF) Biomarker Activity (AID 2283060). The note with it: primary human foreskin fibroblasts; actives raise or lower the signal. An outline of the steps: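 M-CSF levels read by ELISA at 24 h post-dosing in human skin fibroblasts. Parallel cultures stained with SRB assessed cytotoxicity at the same time point; response fitted in both directions against the DMSO baseline.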

The nature of experiment [2]: BSK_hDFCGF_SRB: Viability Assessment in the BioMAP Diversity Plus: hDFCGF Assay (AID 2283061).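 Note: cells exposed to compound for 24 h before the read.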 The conditions noted are these: primary human foreskin fibroblasts. The essentials: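 Viability was read as total protein: after 10% TCA fixation, wells were stained with 0.1% sulforhodamine B and read at 560 nm. Primary human foreskin fibroblasts were dosed for 24 h, with bidirectional fitting versus DMSO.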

Read-out in experiment [3]: TIMP metallopeptidase inhibitor 1 (TIMP1), TIMP1 (gene 7076)
Briefly: BSK_hDFCGF_TIMP1: BioMAP Diversity Plus: hDFCGF Assay for TIMP metallopeptidase inhibitor 1 (TIMP1) Biomarker Activity (AID 2283062). The conditions noted are these: primary human foreskin fibroblasts; actives raise or lower the signal. The essentials: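 TIMP-1 measured by ELISA 24 h after chemical dosing of primary human skin fibroblasts, with gain or loss fitted relative to DMSO. Parallel SRB staining (560 nm) monitored overt cytotoxicity.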

Read-out in experiment [4]: Monokine induced gamma interferon (MIG), CXCL9 (gene 4283)
Briefly: BSK_hDFCGF_MIG: BioMAP Diversity Plus: hDFCGF Assay for Monokine induced gamma interferon (MIG) Biomarker Activity (AID 2283063). The note with it: primary human foreskin fibroblasts; actives raise or lower the signal. An outline of the steps: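 Human primary foreskin fibroblasts in the hDFCGF system, exposed to test chemical for 24 h; MIG measured by ELISA. Bidirectional curve fitting against DMSO negative control as activity baseline.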

Read-out in experiment [5]: Matrix Metallopeptidase 1 (MMP1), MMP1 (gene 4312)
Briefly: BSK_hDFCGF_MMP1: BioMAP Diversity Plus: hDFCGF Assay for Matrix Metallopeptidase 1 (MMP1) Biomarker Activity (AID 2283064). The note with it: primary human foreskin fibroblasts; actives raise or lower the signal. The essentials:
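Primary human foreskin fibroblasts exposed to chemicals for 24 h; MMP1 measured by ELISA. Cytotoxicity tracked by SRB staining in parallel cultures; bidirectional fit relative to DMSO.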

Read-out in experiment [6]: Vascular cell adhesion molecule 1 (VCAM1), VCAM1 (gene 7412)
Briefly: BSK_hDFCGF_VCAM1: BioMAP Diversity Plus: hDFCGF Assay for Vascular cell adhesion molecule 1 (VCAM1) Biomarker Activity (AID 2283065).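 For AC50: VCAM-1 protein level quantified by ELISA after 24 h chemical exposure.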 The note with it: primary human foreskin fibroblasts; actives raise or lower the signal. An outline of the steps: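 ELISA readout of VCAM-1 on human dermal fibroblast primary cultures, 24 h after chemical exposure. Gain or loss of signal fitted in both directions against DMSO baseline.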

Read-out in experiment [7]: Plasminogen activator inhibitor-1 (PAI1), SERPINE1 (gene 5054)
Briefly: BSK_hDFCGF_PAI1: BioMAP Diversity Plus: hDFCGF Assay for Plasminogen activator inhibitor-1 (PAI1) Biomarker Activity (AID 2283066). The note with it: primary human foreskin fibroblasts; actives raise or lower the signal. The essentials:
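Primary dermal fibroblasts (human foreskin), hDFCGF system; compound 24 h; PAI-1 by ELISA; bidirectional fit vs DMSO control.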

Read-out in experiment [8]: Intercellular Adhesion Molecule 1 (ICAM1), ICAM1 (gene 3383)
Kind of experiment: BSK_KF3CT_ICAM1: BioMAP Diversity Plus: KF3CT Assay for Intercellular Adhesion Molecule 1 (ICAM1) Biomarker Activity (AID 2283067). The note with it: primary human keratinocytes with fibroblasts; actives raise or lower the signal. An outline of the steps: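 Cell-surface ICAM-1 was measured by ELISA 24 h after dosing primary human skin keratinocytes co-cultured with fibroblasts. Parallel SRB staining tracked overt cytotoxicity. Gain or loss of signal was fitted relative to DMSO.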

Read-out in experiment [9]: Interferon-gamma inducible Protein 10 (IP10), CXCL10 (gene 3627)
Briefly: BSK_KF3CT_IP10: BioMAP Diversity Plus: KF3CT Assay for Interferon-gamma inducible Protein 10 (IP10) Biomarker Activity (AID 2283068). The conditions noted are these: primary human keratinocytes with fibroblasts; actives raise or lower the signal. The essentials:
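Human keratinocyte plus foreskin fibroblast primary co-culture exposed to test chemical for 24 h; IP-10 measured by ELISA. Concentration-response fitted bidirectionally against DMSO control as baseline.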

A short description of experiment [10]: BSK_KF3CT_SRB: Viability Assessment in the BioMAP Diversity Plus: KF3CT Assay (AID 2283069).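 Note: total protein by sulforhodamine B staining as a cytotoxicity measure; read 24 h after compound addition.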 The note with it: primary human keratinocytes with fibroblasts. The essentials: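 Human keratinocyte and foreskin fibroblast co-culture exposed to chemical for 24 h. Total protein measured in parallel cultures by 0.1% sulforhodamine B staining after 10% TCA fixation, read at 560 nm; bidirectional fit relative to DMSO.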

Read-out in experiment [11]: Interleukin-1 alpha (IL1a), IL1A (gene 3552)
Briefly: BSK_KF3CT_IL1a: BioMAP Diversity Plus: KF3CT Assay for Interleukin-1 alpha (IL1a) Biomarker Activity (AID 2283070). The note with it: primary human keratinocytes with fibroblasts; actives raise or lower the signal. The essentials: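 Primary human keratinocyte plus foreskin fibroblast co-culture, dosed and measured at 24 h in 96-well plates. IL-1a level quantified by ELISA; bidirectional fit relative to DMSO.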

Read-out in experiment [12]: TIMP metallopeptidase inhibitor 2 (TIMP2), TIMP2 (gene 7077)
Kind of experiment: BSK_KF3CT_TIMP2: BioMAP Diversity Plus: KF3CT Assay for TIMP metallopeptidase inhibitor 2 (TIMP2) Biomarker Activity (AID 2283071). The conditions noted are these: primary human keratinocytes with fibroblasts; actives raise or lower the signal. The essentials: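 Cells: human keratinocytes co-cultured with foreskin fibroblasts. Treat with chemical, 24 h. Measure TIMP-2 by ELISA; fit curves bidirectionally vs DMSO baseline.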

Read-out in experiment [13]: C-C motif chemokine 2 (Homo sapiens) (UniProt P13500)
Briefly: BSK_KF3CT_MCP1: BioMAP Diversity Plus: KF3CT Assay for Monocyte Chemoattractant Protein 1 (MCP1/CCL2) Biomarker Activity (AID 2283073). The note with it: primary human keratinocytes with fibroblasts; actives raise or lower the signal. An outline of the steps: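 ELISA read-out of MCP-1, 24 h post-dose, in primary human skin keratinocytes co-cultured with fibroblasts. Parallel SRB staining monitors cytotoxicity; changes fitted both directions relative to DMSO.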

Read-out in experiment [14]: Matrix Metallopeptidase 9 (MMP9), MMP9 (gene 4318)
Kind of experiment: BSK_KF3CT_MMP9: BioMAP Diversity Plus: KF3CT Assay for Matrix Metallopeptidase 9 (MMP9) Biomarker Activity (AID 2283074). The conditions noted are these: primary human keratinocytes with fibroblasts; actives raise or lower the signal. The essentials:
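Human keratinocyte and foreskin fibroblast co-culture exposed to chemicals for 24 h; MMP9 biomarker measured by ELISA, bidirectional fitting relative to DMSO; cytotoxicity tracked by SRB total protein staining in parallel cultures.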

Read-out in experiment [15]: urokinase plasminogen activator (uPA), PLAU (gene 5328)
Kind of experiment: BSK_KF3CT_uPA: BioMAP Diversity Plus: KF3CT Assay for urokinase plasminogen activator (uPA) Biomarker Activity (AID 2283075). The note with it: primary human keratinocytes with fibroblasts; actives raise or lower the signal. The essentials: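 Primary human keratinocyte/foreskin fibroblast co-culture exposed to chemical; uPA measured by ELISA at 24 h. Bidirectional fit versus DMSO, with parallel SRB total-protein staining for cytotoxicity.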

Read-out in experiment [16]: CD40, CD40 (gene 958)
Briefly: BSK_LPS_CD40: BioMAP Diversity Plus: LPS Assay for CD40 Biomarker Activity (AID 2283076). The conditions noted are these: primary human HUVEC with PBMC; actives raise or lower the signal. An outline of the steps:
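In the LPS system of human endothelial cells with peripheral blood mononuclear cells, CD40 levels were read by ELISA 24 h post-treatment. Signal changes in either direction were fitted against the DMSO baseline, with parallel SRB protein staining.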

Read-out in experiment [17]: E-selectin (Homo sapiens) (UniProt P16581)
Briefly: BSK_LPS_Eselectin: BioMAP Diversity Plus: LPS Assay for Eselectin Biomarker Activity (AID 2283077). The note with it: primary human HUVEC with PBMC; actives raise or lower the signal. An outline of the steps:
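E-selectin ELISA on LPS-stimulated endothelial cell/PBMC co-cultures, read 24 h post-treatment; gains and losses fitted against DMSO. Parallel SRB staining (0.1% SRB after 10% TCA fixation, 560 nm) flags overt cytotoxicity.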

Read-out in experiment [18]: Interleukin-8 (IL8), CXCL8 (gene 3576)
Kind of experiment: BSK_LPS_IL8: BioMAP Diversity Plus: LPS Assay for Interleukin-8 (IL8) Biomarker Activity (AID 2283078). The note with it: primary human HUVEC with PBMC; actives raise or lower the signal. An outline of the steps:
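ELISA read-out of IL-8 after 24 h chemical treatment of LPS-activated endothelial/PBMC human primary co-cultures. Changes either up or down relative to DMSO; overt cytotoxicity checked by sulforhodamine B staining in parallel wells.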

The nature of experiment [19]: BSK_LPS_SRB: Viability Assessment in the BioMAP Diversity Plus: LPS Assay (AID 2283079).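 Note: total protein by sulforhodamine B absorbance as a cytotoxicity measure; measured one day after compound addition.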 The conditions noted are these: primary human HUVEC with PBMC. The essentials: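 SRB viability endpoint: cells fixed with 10% TCA, stained with 0.1% SRB, read at 560 nm, 24 h post-dose. HUVEC/PBMC co-culture; signal change in either direction scored relative to DMSO.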
Read-out in experiment [20]: Interleukin-1 alpha (IL1a), IL1A (gene 3552)
Kind of experiment: BSK_LPS_IL1a: BioMAP Diversity Plus: LPS Assay for Interleukin-1 alpha (IL1a) Biomarker Activity (AID 2283080). The note with it: primary human HUVEC with PBMC; actives raise or lower the signal. An outline of the steps: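 Readout is IL-1a level by ELISA, 24 h post-dose, fitted as gain or loss relative to DMSO. System: LPS-activated human primary co-culture of vascular endothelium and peripheral blood mononuclear cells, with parallel SRB total-protein cytotoxicity.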

Chain of E-selectin (Homo sapiens) (P16581 whole entry, looked up): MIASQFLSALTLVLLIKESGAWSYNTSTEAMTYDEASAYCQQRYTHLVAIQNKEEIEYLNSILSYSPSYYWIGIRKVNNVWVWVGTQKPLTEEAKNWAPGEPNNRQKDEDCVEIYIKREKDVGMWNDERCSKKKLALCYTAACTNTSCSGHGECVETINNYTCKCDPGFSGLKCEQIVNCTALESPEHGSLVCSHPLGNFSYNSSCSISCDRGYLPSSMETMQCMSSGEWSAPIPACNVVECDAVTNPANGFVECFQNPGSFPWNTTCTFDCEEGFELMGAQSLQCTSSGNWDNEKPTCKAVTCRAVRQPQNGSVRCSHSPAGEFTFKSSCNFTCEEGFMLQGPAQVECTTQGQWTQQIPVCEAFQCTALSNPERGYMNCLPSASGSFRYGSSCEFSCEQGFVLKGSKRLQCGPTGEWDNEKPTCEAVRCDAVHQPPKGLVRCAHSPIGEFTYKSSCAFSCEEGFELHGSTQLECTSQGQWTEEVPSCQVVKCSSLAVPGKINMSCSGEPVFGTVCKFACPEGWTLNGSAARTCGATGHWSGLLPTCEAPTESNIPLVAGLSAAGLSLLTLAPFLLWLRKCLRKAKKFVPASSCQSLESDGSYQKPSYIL

Take `Oc1ccc(Nc2ccccc2)cc1`: the outcome in [1], in experiment [2], in experiment [3], in experiment [4], in experiment [5] and in experiment [8] was inactive. For the same compound, the result in experiment [9], in [10], in experiment [12], in experiment [13], in [14] and in experiment [15] was inactive. Further, the outcome in experiment [17], in [18], in experiment [19] and in experiment [20] was inactive. Also, the AC50 is 3.97 µM (active) in experiment [6], 17.1 µM (active) in experiment [7], 5.84 µM (active) in [11] and 20 µM (active) in experiment [16].

In the case of `FC(F)(F)C(F)(F)C(F)(F)C(F)(F)C(F)(F)C(F)(F)CC1CO1` (stereo not given), the result in [1], in experiment [2], in experiment [3], in experiment [4], in experiment [5] and in experiment [6] was inactive. For the same compound, the outcome in [7], in [8], in experiment [9], in experiment [10], in experiment [11] and in [12] was inactive. For the same compound, the outcome in experiment [13], in [14], in [15], in experiment [16], in experiment [17] and in experiment [18] was inactive. Also, the result in [19] and in experiment [20] was inactive.

What is called AC50 is the concentration at which the activity in the assay is half-maximal.
